Common to all, as to assay: DAPPL (digital affinity profiling via proximity ligation, sequencing); 10 mM Tris-HCl pH 7.5, 50 mM NaCl, 1 mM DTT, 4% glycerol, room temperature, 30 min; GST-TFs on glutathione beads, 16-mer random dsDNA library, 0.1% formaldehyde crosslink after washing; high values mean tight binding
One experiment deals with T1, FEV (Homo sapiens, UniProt Q99581 1-238).
T1 sequence: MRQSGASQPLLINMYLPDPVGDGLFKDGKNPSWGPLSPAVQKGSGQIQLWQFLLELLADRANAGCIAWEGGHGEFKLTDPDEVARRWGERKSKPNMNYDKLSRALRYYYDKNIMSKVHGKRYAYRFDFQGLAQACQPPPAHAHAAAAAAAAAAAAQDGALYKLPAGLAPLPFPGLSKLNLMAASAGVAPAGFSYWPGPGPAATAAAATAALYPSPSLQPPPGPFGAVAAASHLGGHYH
To be noted: protein: recombinant; tags: N-terminal GST; dsDNA, one strand shown. The method in brief: (§1)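 Pools were built from human transcription factors expressed in yeast as GST fusions, captured on glutathione beads and DNA-barcoded, along with a tag-only sample. Incubation with 200 nmole of a 16-mer random double-stranded DNA library lasted 30 min at room temperature in Tris/NaCl/DTT/glycerol buffer, and was followed by washing, 0.1% formaldehyde crosslinking, proximity ligation, PCR amplification and Illumina NextSeq500 sequencing. Binding signal is the quotient of each hexamer's read frequency for a factor and its frequency for the tag-only sample.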

In a further experiment the target is ETV5 (Homo sapiens, UniProt P41161 1-510). To be noted: protein: recombinant; tags: N-terminal GST; dsDNA, one strand shown. The method in brief:
as §1

A further experiment concerns the target HSF1 (Homo sapiens, UniProt Q00613 1-529). Particulars: protein: recombinant; tags: N-terminal GST; chain copies: 3; dsDNA, one strand shown. The method in brief: as §1
Another experiment addresses T2, SPIC (Homo sapiens, UniProt Q8N5J4 1-248).
T2 sequence: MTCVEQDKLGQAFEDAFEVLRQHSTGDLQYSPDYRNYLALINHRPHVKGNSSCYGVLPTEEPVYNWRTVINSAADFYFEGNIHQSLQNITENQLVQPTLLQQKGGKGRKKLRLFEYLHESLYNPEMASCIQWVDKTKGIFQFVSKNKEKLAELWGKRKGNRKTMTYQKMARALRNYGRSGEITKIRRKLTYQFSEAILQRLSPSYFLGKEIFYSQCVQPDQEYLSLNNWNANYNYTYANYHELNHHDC
Particulars: protein: recombinant; tags: N-terminal GST; dsDNA, one strand shown. The method in brief:
as §1

A further experiment addresses ELF4 (Homo sapiens, UniProt Q99607 1-663). To be noted: protein: recombinant; tags: N-terminal GST; dsDNA, one strand shown. The method in brief: as §1
A further experiment addresses T3, ELK4 (Homo sapiens, UniProt P28324-2 1-405).
T3 sequence: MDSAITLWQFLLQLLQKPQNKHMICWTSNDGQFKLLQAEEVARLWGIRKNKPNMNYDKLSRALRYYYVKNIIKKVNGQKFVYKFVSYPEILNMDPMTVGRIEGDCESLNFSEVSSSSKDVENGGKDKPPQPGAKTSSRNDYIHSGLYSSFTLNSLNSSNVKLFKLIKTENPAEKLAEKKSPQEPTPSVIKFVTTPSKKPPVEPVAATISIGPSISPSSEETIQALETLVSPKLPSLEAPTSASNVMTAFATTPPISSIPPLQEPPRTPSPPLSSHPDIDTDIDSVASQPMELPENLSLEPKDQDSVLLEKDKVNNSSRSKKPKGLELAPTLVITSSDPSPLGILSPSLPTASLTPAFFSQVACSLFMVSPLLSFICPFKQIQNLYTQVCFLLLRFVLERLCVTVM
Particulars: protein: recombinant; tags: N-terminal GST; dsDNA, one strand shown. The method in brief: as §1

In a further experiment the target is T4, ETV2 (Homo sapiens, UniProt O00321 1-342).
T4 sequence: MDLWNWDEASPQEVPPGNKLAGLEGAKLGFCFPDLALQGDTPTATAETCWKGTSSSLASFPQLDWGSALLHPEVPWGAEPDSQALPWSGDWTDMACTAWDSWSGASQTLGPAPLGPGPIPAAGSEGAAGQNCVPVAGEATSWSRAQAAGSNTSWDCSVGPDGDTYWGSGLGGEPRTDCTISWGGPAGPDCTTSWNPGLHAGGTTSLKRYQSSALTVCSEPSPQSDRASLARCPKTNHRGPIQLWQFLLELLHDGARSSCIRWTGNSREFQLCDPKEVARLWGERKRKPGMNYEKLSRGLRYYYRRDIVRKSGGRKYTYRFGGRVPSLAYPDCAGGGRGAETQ
Particulars: protein: recombinant; tags: N-terminal GST; dsDNA, one strand shown. The method in brief: as §1

The target in a further experiment is T5, ELF3 (Homo sapiens, UniProt P78545 1-371).
T5 sequence: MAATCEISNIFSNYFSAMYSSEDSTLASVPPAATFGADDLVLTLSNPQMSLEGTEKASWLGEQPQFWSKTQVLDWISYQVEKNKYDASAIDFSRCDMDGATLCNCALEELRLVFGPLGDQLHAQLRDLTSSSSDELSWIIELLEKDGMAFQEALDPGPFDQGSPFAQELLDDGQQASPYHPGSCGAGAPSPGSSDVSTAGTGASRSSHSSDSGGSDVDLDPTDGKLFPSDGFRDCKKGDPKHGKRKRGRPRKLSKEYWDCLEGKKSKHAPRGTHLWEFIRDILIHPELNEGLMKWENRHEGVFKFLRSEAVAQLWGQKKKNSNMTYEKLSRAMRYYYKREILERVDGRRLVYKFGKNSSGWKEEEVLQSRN
Particulars: protein: recombinant; tags: N-terminal GST; dsDNA, one strand shown. The method in brief: as §1

In another experiment the target is CRX (Homo sapiens, UniProt O43186 1-299). Particulars: protein: recombinant; tags: N-terminal GST; dsDNA, one strand shown. The method in brief: as §1
Another experiment concerns the target ETV1 (Homo sapiens, UniProt P50549 1-477). Particulars: protein: recombinant; tags: N-terminal GST; dsDNA, one strand shown. The method in brief:
as §1

Another experiment deals with T6, ERF (Homo sapiens, UniProt P50548 1-548).
T6 sequence: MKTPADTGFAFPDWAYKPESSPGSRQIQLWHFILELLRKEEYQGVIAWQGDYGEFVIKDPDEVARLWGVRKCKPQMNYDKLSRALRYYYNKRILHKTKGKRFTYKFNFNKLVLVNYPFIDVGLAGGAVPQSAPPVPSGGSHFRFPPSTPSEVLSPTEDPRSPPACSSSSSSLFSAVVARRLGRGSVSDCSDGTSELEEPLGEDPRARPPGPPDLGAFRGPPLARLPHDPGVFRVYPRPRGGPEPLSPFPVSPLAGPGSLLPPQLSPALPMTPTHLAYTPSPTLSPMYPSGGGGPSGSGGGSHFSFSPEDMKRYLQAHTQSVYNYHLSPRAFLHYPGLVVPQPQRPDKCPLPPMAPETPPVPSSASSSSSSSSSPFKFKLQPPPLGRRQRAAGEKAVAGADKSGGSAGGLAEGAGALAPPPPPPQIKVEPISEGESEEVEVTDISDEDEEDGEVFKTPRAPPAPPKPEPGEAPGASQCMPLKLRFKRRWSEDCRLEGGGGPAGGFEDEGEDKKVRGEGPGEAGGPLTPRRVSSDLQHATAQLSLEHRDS
To be noted: protein: recombinant; tags: N-terminal GST; dsDNA, one strand shown. The method in brief:
as §1

The next experiment has as its target T7, ETV3L (Homo sapiens, UniProt Q6ZN32 1-361).
T7 sequence: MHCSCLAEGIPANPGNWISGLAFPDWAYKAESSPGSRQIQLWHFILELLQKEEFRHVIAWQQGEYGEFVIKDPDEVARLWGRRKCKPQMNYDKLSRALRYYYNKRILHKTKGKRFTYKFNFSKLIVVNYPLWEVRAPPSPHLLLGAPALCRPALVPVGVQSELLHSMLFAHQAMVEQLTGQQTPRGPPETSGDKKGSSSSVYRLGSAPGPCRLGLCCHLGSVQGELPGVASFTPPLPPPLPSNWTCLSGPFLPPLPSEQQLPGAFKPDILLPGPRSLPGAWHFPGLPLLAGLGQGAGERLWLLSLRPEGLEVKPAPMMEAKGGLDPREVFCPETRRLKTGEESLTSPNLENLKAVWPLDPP
To be noted: protein: recombinant; tags: N-terminal GST; dsDNA, one strand shown. The method in brief: as §1

The next experiment has as its target T8, ETS2 (Homo sapiens, UniProt P15036 1-469).
T8 sequence: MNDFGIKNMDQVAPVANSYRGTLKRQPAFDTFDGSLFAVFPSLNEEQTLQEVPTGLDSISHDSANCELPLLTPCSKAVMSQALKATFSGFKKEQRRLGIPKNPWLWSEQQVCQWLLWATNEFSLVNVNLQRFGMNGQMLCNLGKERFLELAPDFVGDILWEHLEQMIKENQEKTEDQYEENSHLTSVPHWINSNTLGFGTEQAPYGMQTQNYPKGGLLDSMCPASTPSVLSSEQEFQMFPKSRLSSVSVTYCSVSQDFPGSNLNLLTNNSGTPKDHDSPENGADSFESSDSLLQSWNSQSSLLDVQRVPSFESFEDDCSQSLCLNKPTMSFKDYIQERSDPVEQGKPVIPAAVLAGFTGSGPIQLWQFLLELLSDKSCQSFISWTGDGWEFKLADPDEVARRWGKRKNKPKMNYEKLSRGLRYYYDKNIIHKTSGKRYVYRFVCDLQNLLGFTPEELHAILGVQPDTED
Particulars: protein: recombinant; tags: N-terminal GST; dsDNA, one strand shown. The method in brief:
as §1

Another experiment has as its target T9, SPDEF (Homo sapiens, UniProt O95238 1-335).
T9 sequence: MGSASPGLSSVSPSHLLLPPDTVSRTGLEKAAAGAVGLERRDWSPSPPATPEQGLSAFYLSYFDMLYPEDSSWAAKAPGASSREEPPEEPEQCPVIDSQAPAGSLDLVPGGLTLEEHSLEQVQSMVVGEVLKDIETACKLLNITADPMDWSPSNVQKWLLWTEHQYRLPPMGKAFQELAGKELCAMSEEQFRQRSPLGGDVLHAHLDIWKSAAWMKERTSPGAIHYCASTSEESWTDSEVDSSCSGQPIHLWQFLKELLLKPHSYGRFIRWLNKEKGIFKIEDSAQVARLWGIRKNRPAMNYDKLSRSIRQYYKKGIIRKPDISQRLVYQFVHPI
To be noted: protein: recombinant; tags: N-terminal GST; dsDNA, one strand shown. The method in brief:
as §1

The next experiment deals with T10, ETV7 (Homo sapiens, UniProt Q9Y603 1-341).
T10 sequence: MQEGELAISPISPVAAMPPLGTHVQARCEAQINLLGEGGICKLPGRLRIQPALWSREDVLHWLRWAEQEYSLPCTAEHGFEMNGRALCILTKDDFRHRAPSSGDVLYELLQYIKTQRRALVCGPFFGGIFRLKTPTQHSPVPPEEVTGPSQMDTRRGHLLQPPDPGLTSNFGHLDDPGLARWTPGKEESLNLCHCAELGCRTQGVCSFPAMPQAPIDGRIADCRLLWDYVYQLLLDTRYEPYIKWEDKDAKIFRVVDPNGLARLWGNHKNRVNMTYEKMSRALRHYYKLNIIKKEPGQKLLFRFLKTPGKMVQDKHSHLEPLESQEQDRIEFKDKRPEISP
Particulars: protein: recombinant; tags: N-terminal GST; dsDNA, one strand shown. The method in brief: as §1

Another experiment concerns the target T11, ELF5 (Homo sapiens, UniProt Q9UKW6-2 1-255).
T11 sequence: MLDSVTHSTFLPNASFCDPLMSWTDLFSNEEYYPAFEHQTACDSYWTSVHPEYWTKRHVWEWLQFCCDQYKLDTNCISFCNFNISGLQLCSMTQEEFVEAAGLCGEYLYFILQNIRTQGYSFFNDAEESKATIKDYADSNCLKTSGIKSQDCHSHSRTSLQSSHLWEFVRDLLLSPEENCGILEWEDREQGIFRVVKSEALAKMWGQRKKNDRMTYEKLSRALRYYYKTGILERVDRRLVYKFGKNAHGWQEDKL
To be noted: protein: recombinant; tags: N-terminal GST; dsDNA, one strand shown. The method in brief:
as §1

Another experiment addresses T12, ETV3 (Homo sapiens, UniProt P41162-2 1-143).
T12 sequence: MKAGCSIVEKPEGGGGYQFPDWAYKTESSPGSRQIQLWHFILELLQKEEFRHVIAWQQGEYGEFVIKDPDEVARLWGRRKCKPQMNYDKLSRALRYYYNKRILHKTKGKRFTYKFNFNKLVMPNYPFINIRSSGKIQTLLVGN
Particulars: protein: recombinant; tags: N-terminal GST; dsDNA, one strand shown. The method in brief:
as §1

Another experiment concerns the target ETV6 (Homo sapiens, UniProt P41212 1-452). Particulars: protein: recombinant; tags: N-terminal GST; dsDNA, one strand shown. The method in brief: as §1

The text below walks through data of article PMC7862700, “An all-to-all approach to the identification of sequence-specific readers for epigenetic DNA modifications on cytosine”.

ETV6, sequence (P41212 whole entry): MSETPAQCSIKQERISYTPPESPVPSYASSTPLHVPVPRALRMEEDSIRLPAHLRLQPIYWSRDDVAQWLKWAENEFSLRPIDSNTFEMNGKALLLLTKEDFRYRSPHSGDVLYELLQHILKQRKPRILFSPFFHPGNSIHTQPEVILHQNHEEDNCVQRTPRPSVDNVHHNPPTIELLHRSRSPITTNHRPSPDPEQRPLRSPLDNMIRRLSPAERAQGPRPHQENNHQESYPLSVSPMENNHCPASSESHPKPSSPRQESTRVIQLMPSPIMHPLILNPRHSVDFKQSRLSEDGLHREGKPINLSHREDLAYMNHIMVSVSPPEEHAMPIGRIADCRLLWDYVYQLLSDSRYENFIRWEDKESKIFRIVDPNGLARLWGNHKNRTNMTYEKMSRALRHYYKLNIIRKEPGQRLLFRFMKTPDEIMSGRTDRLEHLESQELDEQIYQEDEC
HSF1, sequence (Q00613 whole entry): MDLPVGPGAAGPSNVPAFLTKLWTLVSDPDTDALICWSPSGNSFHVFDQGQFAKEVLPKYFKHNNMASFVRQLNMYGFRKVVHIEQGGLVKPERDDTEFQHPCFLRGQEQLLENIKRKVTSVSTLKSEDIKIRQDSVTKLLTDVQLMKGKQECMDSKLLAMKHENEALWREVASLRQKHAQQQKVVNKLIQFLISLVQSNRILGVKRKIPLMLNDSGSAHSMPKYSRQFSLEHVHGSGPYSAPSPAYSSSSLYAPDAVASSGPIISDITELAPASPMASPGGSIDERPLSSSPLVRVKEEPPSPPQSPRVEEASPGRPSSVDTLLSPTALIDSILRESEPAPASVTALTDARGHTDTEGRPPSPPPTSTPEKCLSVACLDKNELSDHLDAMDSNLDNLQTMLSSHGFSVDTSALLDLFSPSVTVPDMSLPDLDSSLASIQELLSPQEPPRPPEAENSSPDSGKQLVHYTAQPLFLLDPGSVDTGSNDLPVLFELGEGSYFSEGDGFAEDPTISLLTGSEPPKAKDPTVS
ETV5, sequence (P41161 whole entry): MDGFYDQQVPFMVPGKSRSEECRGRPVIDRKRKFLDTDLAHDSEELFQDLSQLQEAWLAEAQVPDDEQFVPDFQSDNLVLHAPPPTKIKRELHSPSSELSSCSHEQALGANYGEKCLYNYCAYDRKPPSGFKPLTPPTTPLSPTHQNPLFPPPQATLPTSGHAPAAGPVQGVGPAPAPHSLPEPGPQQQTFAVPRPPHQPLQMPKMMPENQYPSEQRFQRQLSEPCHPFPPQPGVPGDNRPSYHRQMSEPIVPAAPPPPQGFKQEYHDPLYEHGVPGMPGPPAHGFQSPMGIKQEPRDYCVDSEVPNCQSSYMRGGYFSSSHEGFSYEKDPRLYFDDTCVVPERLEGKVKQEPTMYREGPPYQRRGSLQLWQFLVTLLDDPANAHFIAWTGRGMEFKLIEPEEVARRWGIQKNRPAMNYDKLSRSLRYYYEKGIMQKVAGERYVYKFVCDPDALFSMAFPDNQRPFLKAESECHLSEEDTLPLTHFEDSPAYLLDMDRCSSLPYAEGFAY
CRX, sequence (O43186 whole entry): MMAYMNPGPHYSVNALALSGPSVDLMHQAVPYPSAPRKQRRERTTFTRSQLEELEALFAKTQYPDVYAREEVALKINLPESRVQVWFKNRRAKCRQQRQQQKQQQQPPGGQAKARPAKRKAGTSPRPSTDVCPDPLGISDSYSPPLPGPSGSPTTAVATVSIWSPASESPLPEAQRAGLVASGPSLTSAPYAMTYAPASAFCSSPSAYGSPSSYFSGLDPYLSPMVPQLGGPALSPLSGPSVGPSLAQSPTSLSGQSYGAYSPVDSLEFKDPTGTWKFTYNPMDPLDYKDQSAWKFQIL
ETV1, sequence (P50549 whole entry): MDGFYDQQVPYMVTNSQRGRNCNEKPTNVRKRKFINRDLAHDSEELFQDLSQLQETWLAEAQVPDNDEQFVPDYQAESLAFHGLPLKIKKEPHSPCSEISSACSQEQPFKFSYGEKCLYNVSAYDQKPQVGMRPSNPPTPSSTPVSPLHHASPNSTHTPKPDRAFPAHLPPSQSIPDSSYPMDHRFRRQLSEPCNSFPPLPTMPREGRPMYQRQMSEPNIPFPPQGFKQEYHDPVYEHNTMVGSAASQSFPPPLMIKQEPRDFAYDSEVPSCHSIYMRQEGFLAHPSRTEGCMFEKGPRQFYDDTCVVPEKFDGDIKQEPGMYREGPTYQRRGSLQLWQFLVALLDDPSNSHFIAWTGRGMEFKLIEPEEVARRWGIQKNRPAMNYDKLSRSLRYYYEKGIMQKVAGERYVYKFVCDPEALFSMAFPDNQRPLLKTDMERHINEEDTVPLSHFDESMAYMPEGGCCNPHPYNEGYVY
ELF4, sequence (Q99607 whole entry): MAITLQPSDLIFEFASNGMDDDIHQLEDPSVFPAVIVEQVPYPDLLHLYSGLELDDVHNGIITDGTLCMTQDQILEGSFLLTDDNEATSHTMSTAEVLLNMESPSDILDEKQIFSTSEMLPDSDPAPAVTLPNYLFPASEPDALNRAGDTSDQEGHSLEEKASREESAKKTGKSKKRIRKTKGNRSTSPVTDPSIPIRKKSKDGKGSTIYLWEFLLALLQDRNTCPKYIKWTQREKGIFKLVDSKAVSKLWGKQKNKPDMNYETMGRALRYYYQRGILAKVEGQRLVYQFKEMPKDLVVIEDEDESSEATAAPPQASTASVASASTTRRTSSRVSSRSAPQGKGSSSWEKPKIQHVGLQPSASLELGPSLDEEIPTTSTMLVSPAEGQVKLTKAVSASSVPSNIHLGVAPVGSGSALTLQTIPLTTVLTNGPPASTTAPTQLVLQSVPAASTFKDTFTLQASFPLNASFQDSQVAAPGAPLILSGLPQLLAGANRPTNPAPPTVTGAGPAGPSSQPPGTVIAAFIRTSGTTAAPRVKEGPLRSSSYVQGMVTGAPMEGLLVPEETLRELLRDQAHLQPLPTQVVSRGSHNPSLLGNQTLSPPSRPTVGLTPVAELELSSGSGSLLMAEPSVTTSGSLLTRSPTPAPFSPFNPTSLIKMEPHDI

On to TTGTTC, for which the binding signal with FEV was 1.43 fold enrichment (6-mer frequency, TF over GST control); in the experiment with ETV5, 1.48 fold enrichment (6-mer frequency, TF over GST control); with HSF1, 1.89 fold enrichment (6-mer frequency, TF over GST control); with SPIC it was 1.48 fold enrichment (6-mer frequency, TF over GST control); in the experiment with ELF4, 1.37 fold enrichment (6-mer frequency, TF over GST control); in the experiment with ELK4, 1.48 fold enrichment (6-mer frequency, TF over GST control). Besides, the binding signal with ETV2 is 1.48 fold enrichment (6-mer frequency, TF over GST control); in the experiment with ELF3 it was 1.33 fold enrichment (6-mer frequency, TF over GST control); in the experiment with CRX, 1.43 fold enrichment (6-mer frequency, TF over GST control); with ETV1, 1.49 fold enrichment (6-mer frequency, TF over GST control); with ERF it was 1.63 fold enrichment (6-mer frequency, TF over GST control); in the experiment with ETV3L, 1.44 fold enrichment (6-mer frequency, TF over GST control). The binding signal is 1.33 fold enrichment (6-mer frequency, TF over GST control) with ETS2; 1.48 fold enrichment (6-mer frequency, TF over GST control) with SPDEF; 1.44 fold enrichment (6-mer frequency, TF over GST control) in the experiment with ETV7; 1.55 fold enrichment (6-mer frequency, TF over GST control) with ELF5; 1.52 fold enrichment (6-mer frequency, TF over GST control) with ETV3; 1.46 fold enrichment (6-mer frequency, TF over GST control) in the experiment with ETV6.
